# Mtb UGM inh – inhibitors of M. tuberculosis UDP-galactopyranose mutase | AID 504406 | 320,000 tested, 0.06% active | inhibition, % at 10 µM | purified UGM, fluorescence polarization probe displacement; in the data active = inhibition above about 10%, passing the limit was not always enough
# Target sequence (P9WIQ1 whole entry, looked up): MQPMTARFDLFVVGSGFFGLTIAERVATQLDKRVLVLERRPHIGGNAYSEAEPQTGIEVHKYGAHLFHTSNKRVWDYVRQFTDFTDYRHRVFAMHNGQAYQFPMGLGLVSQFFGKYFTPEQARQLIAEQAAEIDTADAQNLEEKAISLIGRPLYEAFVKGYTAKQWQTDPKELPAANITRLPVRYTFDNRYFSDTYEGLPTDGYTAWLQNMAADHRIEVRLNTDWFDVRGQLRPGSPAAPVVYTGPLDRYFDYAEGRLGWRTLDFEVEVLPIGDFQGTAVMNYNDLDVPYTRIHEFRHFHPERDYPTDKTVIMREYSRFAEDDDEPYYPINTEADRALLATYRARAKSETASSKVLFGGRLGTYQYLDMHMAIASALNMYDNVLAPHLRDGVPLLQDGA
# GDH-TPI counter-1 – counter-screen for M. tuberculosis FBA inhibitors: GDH-TPI coupled enzymes; GDH-TPI coupled enzyme counterscreen, NADH absorbance; inhibition, % at 4.8 µM; 360,000 tested, 1.2% active; in the data active = inhibition above about 30%
# BH1578 lux ind – induces V. cholerae light production without autoinducers | activation, % at 18.7 µM | 350,000 tested, 0.16% active | V. cholerae BH1578 lux reporter, luminescence, 6 h; in the data active = activation mostly above about 9.7%, no sharp cut-off
# Rv3671c inh – inhibitors of M. tuberculosis serine protease Rv3671c; inhibition, % at 5.96 µM; P9WHR9; 320,000 tested, 0.048% active; in the data active = inhibition above about 38%;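 also: extracellular domain of Rv3671c used as enzyme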
# RecA intein inh – inhibitors of M. tuberculosis RecA intein splicing | AID 2221 | inhibition, % (test concentration not listed) | 290,000 tested, 0.75% active | P9WHJ3 | cell-free RecA intein splicing, fluorescence; in the data active = inhibition above about 30%
# Mtb FBA inh – Mtb fructose-bisphosphate aldolase inhibition; P9WQA3; purified M. tuberculosis FBA, fluorescence read-out; inhibition, % at 1 µM; 360,000 tested, 2.3% active
# Mtb FBA inh conf – Mtb FBA inhibition, confirmed. shares compounds with Mtb FBA inh. purified M. tuberculosis FBA, fluorescence read-out. inhibition, % at 1 µM. 5,600 tested, 78% active. AID 651616
# GDH-TPI counter-2 – inhibits GDH-TPI coupling enzymes, flagging Mtb FBA hits. shares compounds with Mtb FBA inh. GDH-TPI coupled enzyme counterscreen, fluorescence. inhibition, % at 1 µM. 5,600 tested, 81% active; in the data active = inhibition above about 10%
# Hits are given with their value; - = inactive; . = not tested or not shown; + = active, no number. Compounds with a hit are over-represented: about 4.1% of the library has one in this group of screens. Rule as the data show it, unless noted: active = inhibition above about 27%; inactive = the rest.
SMILES,Mtb UGM inh,GDH-TPI counter-1,BH1578 lux ind,Rv3671c inh,RecA intein inh,Mtb FBA inh,Mtb FBA inh conf,GDH-TPI counter-2
O=c1[nH]c(=O)n(Cc2ccccc2)c2nc(-c3ccc(C(F)(F)F)cc3)n(CCO)c12,-,-,-,-,-,69,134,115
CCC1C2CN(C(C)=O)CC=C2C(C#N)=C(N)C1(C#N)C#N (configuration not stated),-,-,-,-,-,-,.,.
CCN1CCN(c2nc3ccccc3nc2C(C#N)S(=O)(=O)c2ccc(C)cc2)CC1 (configuration not stated),-,-,-,-,-,-,.,.
COc1ccc(C2SCC(=O)N2c2c(C)n(C)n(-c3ccccc3)c2=O)cc1OC (configuration not stated),-,-,-,-,-,46.7,58.4,45.1
Cc1cc(C)c(S(=O)(=O)NCC(c2ccco2)N2CCc3ccccc3C2)c(C)c1 (configuration not stated),-,-,-,-,-,-,.,.
CN1CCN(C(=O)c2cc3c(ccc4ccccc43)oc2=O)CC1,-,-,-,-,-,54.0,45.1,30.5
Cc1c(C)c2ccc(O[C@@H]3O[C@H](CO)[C@H](O)[C@H](O)[C@H]3O)c(C)c2oc1=O,-,-,-,.,-,34,49,44
Nc1c(C(=O)Nc2ccccc2F)sc2nc(-c3ccco3)ccc12,-,32,-,-,-,40,50,43
CCN(CC)CCNC(=O)CCN1N=C(c2ccccc2)CCC1=O,-,-,-,-,-,-,.,.
CCc1cc(C(=O)c2ccc(OC)cc2)c(N)s1,-,-,-,-,-,-,.,.
COc1cc2c(cc1OC)-c1cc(Nc3ccccc3)nc(=O)n1CC2,-,-,-,-,-,-,.,.
CCOC(=O)c1sc(N)c(C(=O)OC)c1C,-,-,-,-,-,-,.,.
CC1CCCN(CCCNC(=O)c2cc3c(s2)-c2ccccc2OC3)C1 (configuration not stated),-,-,-,-,-,.,.,.
Cc1cc(C)c2cc(C#N)c(N3CCCC3)nc2c1,-,-,-,-,.,36.3,-,-
CC1(C(=O)NCc2ccccc2)Cc2c(-c3ccc4c(c3)OCO4)ccnc2O1 (configuration not stated),.,-,-,.,.,69,109,105
COC(=O)c1c(NC(=O)C2CCCCC2)sc2c1CC(C)(C)NC2(C)C,-,-,-,-,-,-,.,.
CCN1CCN(C(=O)c2cn(CCOC)c(=O)c3c2c2ccccc2n3C)CC1,-,-,-,-,-,48,171,129
Cc1cc(NC(=O)CS(=O)(=O)c2cn(Cc3cccc(Cl)c3)c3ccccc23)no1,.,-,-,.,.,-,.,.
Cc1cc(C)c(S(=O)(=O)Nc2ncn[nH]2)cc1C,-,-,-,-,.,-,.,.
Cc1ccc(C)c(NC(=O)C2CCN(C(=O)c3cccs3)CC2)c1,-,-,-,-,.,-,.,.
O=C(CCC1CCCN(C(=O)C2=CCCC2)C1)N1CCN(c2ccccn2)CC1 (configuration not stated),-,-,-,-,-,41,-,-
CCOC(=O)Cc1c(C)c2ccc(N(CC)CC)cc2oc1=O,-,-,-,-,.,93,58,51
Cc1ccc(C(=O)N/N=c2\oc3ccccc3cc2C(N)=O)cc1,-,-,-,-,-,-,.,.
Cc1ccc(CNC(=O)CN(C(=O)C2(C)CC(=O)N=C3C=CC=CN32)c2cc(C)ccc2C)cc1 (configuration not stated),-,-,-,-,-,91,+,+
CCc1cc(=O)oc2c(C)c(OCC(=O)N3C[C@H]4C[C@@H](C3)c3cccc(=O)n3C4)ccc12,-,-,-,-,-,-,.,.
SMILES,Mtb UGM inh,GDH-TPI counter-1,BH1578 lux ind,Rv3671c inh,RecA intein inh,Mtb FBA inh,Mtb FBA inh conf,GDH-TPI counter-2
COc1ccc2oc(C(=O)OCC(=O)N3CCCC3=O)c(C)c2c1,-,-,-,-,-,45,73,36
COCCn1c(=NC(=O)c2cc(Cl)sc2Cl)sc2cc(S(N)(=O)=O)ccc21,-,-,-,-,-,-,.,.
CNC(=S)Nc1ccc(-c2nc3ccc(C)cc3s2)cc1,-,-,-,-,-,93,45,32
CCOc1ccccc1C(=O)N[C@H](C(=O)OCC(=O)Nc1nnc(-c2ccccc2)o1)C(C)C,.,-,.,.,.,-,.,.
CC(=O)N1CCOc2ccc(S(=O)(=O)NCCc3cccc(C)c3)cc21,-,-,-,-,-,-,.,.
Nc1ccc(C#Cc2c(-c3ccsc3)oc3ccc(N4CCOCC4)cc23)cc1,-,-,-,-,-,41,102,75
Cc1ccc(-c2nc3cc(C)ccc3o2)cc1,-,-,-,-,-,-,.,.
COc1ccc2oc(C(=O)OCC(=O)Nc3ccc(NC(C)=O)cc3)c(C)c2c1,-,-,-,-,.,27.4,93.9,79.7
Cn1c(=O)c2c(nc(N/N=C/c3cccs3)n2C)n(C)c1=O,-,-,-,-,-,-,.,.
CC(C(=O)NC1CC(C)(C)NC(C)(C)C1)c1ccc([N+](=O)[O-])cc1 (configuration not stated),-,-,-,-,-,-,.,.
COCCCn1c(C(=O)N2CCOCC2)cc2c(=O)n3cccc(C)c3nc21,-,-,-,-,-,72.4,55.0,43.4
O=C(COC(=O)CNC(=O)c1ccc(Cl)cc1Cl)NC(=O)NCc1ccccc1,-,-,-,-,-,-,.,.
Cc1ccccc1N1C(N)=NC(N)=NC1(C)C,-,-,-,-,-,76,+,+
CCCC1=C(C(=O)OCC)C(c2ccco2)C(C#N)=C(N)O1 (configuration not stated),-,-,-,-,-,57.5,98.5,67.8
CCOC(=O)c1ccccc1NC1CC(=O)N(c2ccccc2C)C1=O (configuration not stated),-,-,-,-,-,102,135,139
CCN(CC)CC(=O)Nc1ccc(-c2nc3cc(NC(=O)CN(CC)CC)ccc3o2)cc1,-,-,-,-,-,88,+,150
CC(C)(C)C1CCC(=NNC(=O)c2cc3c(s2)CCCC3)CC1 (configuration not stated),-,-,-,-,-,-,.,.
CCOC(=O)CCc1c(C)nc2c(c(C)nn2-c2ccccc2)c1C,-,-,-,-,-,-,.,.
CN(C)c1ccc(C=NNC(=S)Nc2ccc(F)cc2)cc1,.,41,-,.,.,32,-,-
COc1cc2cc(CN(Cc3nnnn3Cc3ccco3)C3CCCCC3)c(=O)[nH]c2cc1OC,-,-,33,-,-,40,63,53
COCCn1c(=NC(=O)c2ccc3c(c2)OCCO3)sc2cc(S(N)(=O)=O)ccc21,-,45.0,-,-,-,108.8,76.2,49.8
CCCn1c(-c2cc(OC)c(OC)c(OC)c2)nc2c1c(=O)[nH]c(=O)n2Cc1ccccc1,-,-,-,-,-,41,-,-
COc1cccc(-c2ccc(C#N)c(OC(=O)c3ccc(Cl)cc3)n2)c1,-,-,.,-,-,95.1,135.3,106.1
O=C(N/N=C/C=C/c1ccccc1)NC1CCCCC1,-,-,-,-,-,68,167,145
CCOc1ccc2oc(C(=O)OCC(=O)NC3CCCCC3)c(C)c2c1,-,-,-,-,.,-,.,.
COc1ccc2oc(C(=O)NCC3CCCO3)c(C)c2c1 (configuration not stated),-,-,-,-,-,-,.,.
CCN(C(=O)COC(=O)c1ccc([N+](=O)[O-])o1)c1cccc2ccccc12,-,-,-,-,.,-,.,.
